High-throughput results as filed in PubChem.
HT1080 IDH1KD tx: kills HT-1080 cells with IDH1 knockdown; HT-1080 IDH1 knockdown viability, ATP luminescence, 48 h; Potency, µM (doses to about 46.1 µM), usual class: cytotoxic; 360,000 tested, 2% active; AID 686971
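CellTiter-Glo luminescence after 48 h compound exposure at 37 degrees C of IDH1-knockdown HT-1080 cells in 5% FBS RPMI. %Activity scaled between DMSO wells and cell-free media wells, with curves fitted and assigned curve classes.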
HT1080NT lethal: kills 2HG-producing HT-1080-NT fibrosarcoma cells; HT-1080-NT fibrosarcoma viability, CellTiter-Glo ATP luminescence, 48 h; Potency, µM (highest dose often 46.1 µM), hits mostly cytotoxic; 360,000 tested, 1.6% active; AID 686970;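 also: NT is the 2HG producing partner of a matched IDH1 knockdown line; nearly all actives have a fitted effect of over 55% in size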
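Viability of the 2HG-overproducing fibrosarcoma line after 48 hours of compound exposure at 37 degrees C was determined by luminescence with CellTiter-Glo, and concentration-effect curves were then fitted and categorized.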
TDP1 cell CPT: growth inhibition of DT40 Tdp1-/-;hTDP1 cells with camptothecin (screen for TDP1 inhibitors); chicken DT40 Tdp1-/-;hTDP1 cells + 20 nM CPT, ATP luminescence, 48 h; Potency, µM (titrated, usually from 46.2 µM), most hits filed as inhibitors; 420,000 tested, 12% active; also: nearly all actives have a fitted effect of over 55% in size
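Chicken DT40 Tdp1-/- cells stably complemented with human TDP1 were seeded at 400 cells/well in medium containing 20 nM camptothecin, exposed to pin-transferred compounds, and grown at 37 °C for at least 48 hr. Viability was read as ATP luminescence.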
TDP1 cell noCPT: qHTS for Inhibitors of human tyrosyl-DNA phosphodiesterase 1 (TDP1): qHTS in cells in absence of CPT; 420,000 tested, 15% active; Potency, µM (titrated, usually from 46.2 µM), usual class: inhibitors; DT40 Tdp1-/- hTDP1 cells, no CPT, ATP luminescence, 48 h; AID 686978, 2013; also: nearly all actives have a fitted effect of over 55% in size
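DT40 Tdp1-/-;hTDP1 cells, no CPT (DMSO vehicle only), 400 cells/well; compounds pin-transferred; ≥48 hr, 37 °C; CellTiter-Glo 30 min RT dark, luminescence read.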
KB-3-1 cytotox: kills parental KB-3-1 adenocarcinoma cells | KB-3-1 viability, CellTiter-Glo ATP luminescence, 72 h | 400,000 tested, 1.4% active | AID 1347075 | Potency, µM (top dose mostly 46.1 µM), hits mostly cytotoxic; also: nearly all actives have a fitted effect of over 60% in size
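Multi-concentration cytotoxicity screen in KB-3-1 cells grown in DMEM lacking phenol red with 10% FBS. After 72 h at 37 °C with compound, ATP-dependent luminescence was recorded.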
KB-V1 MDR tox: KB-V1 MDR subline cytotoxicity | KB-V1 MDR cells viability, CellTiter-Glo, 72 h | Potency, µM (top dose mostly 46.1 µM), most hits filed as cytotoxic | 400,000 tested, 3.4% active | AID 1347076; also: nearly all actives have a fitted effect of over 60% in size
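Following 72 h at 37 degrees C with compound, KB-V1 cell viability was read by CellTiter-Glo luminescence, medium being phenol-red-free DMEM plus 10% FBS; concentration-response parameters came from normalized, curve-fitted qHTS data.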
Each line names hits and unclear results; the compound was inactive in the other large screens. Shown are actives, neighbours in structure and some others; about 19% of the full set was active somewhere. Calls follow the shape of the dose curve; as a rule, active = well fitted curve in the direction sought with a large enough effect; inconclusive = small, poorly fitted or top-dose-only effect, or another doubt; inactive = no such curve, though single readings can be large; an effect the other way counts as inactive or inconclusive.

CC(O)c1nc2ccccc2n1CCCCOc1ccccc1 (configuration not stated)	TDP1 cell noCPT 15µM
Cc1ccc(S(=O)(=O)c2cnc(SCC(=O)Nc3cc(C)cc(C)c3)nc2N)cc1	TDP1 cell CPT inconclusive, TDP1 cell noCPT 16µM, KB-V1 MDR tox inconclusive (no result: HT1080 IDH1KD tx, HT1080NT lethal)
COCCCNC(=O)C[C@@H]1C[C@@]2(C(=O)OC)CC(C)(C)CC=C2N(Cc2ccccc2)C1=O	TDP1 cell CPT inconclusive
O=C(Nc1ccccc1)C(Cl)C(=O)c1ccccc1 (configuration not stated)	TDP1 cell CPT 6.51µM, TDP1 cell noCPT 8.2µM
Cc1cc(C)nc(SCC(=O)N/N=C\C(Br)=C\c2ccccc2)n1	HT1080 IDH1KD tx inconclusive, TDP1 cell CPT 6.5µM, TDP1 cell noCPT 15µM, KB-3-1 cytotox inconclusive, KB-V1 MDR tox inconclusive
COc1ccc(S(=O)(=O)N=C2C=C(C)C(=O)C(C)=C2)cc1	TDP1 cell CPT 14.6µM, TDP1 cell noCPT 20.6µM
CSc1nc(=S)cc(C)[nH]1	HT1080NT lethal inconclusive, TDP1 cell CPT 18µM, TDP1 cell noCPT inconclusive
Cc1ccc(C)c(CC(=O)N2CCCC(c3cc(C(=O)NCc4cccnc4)no3)C2)c1 (configuration not stated)	HT1080NT lethal inconclusive, TDP1 cell CPT inconclusive, TDP1 cell noCPT 14.6µM
COc1cccc(CC(=O)NC2CCCN(Cc3ccc(Cl)cc3)C2)c1 (configuration not stated)	TDP1 cell CPT inconclusive, TDP1 cell noCPT inconclusive
CCN1CCN(c2cc(C)c3cc(NC(=O)c4ccc5c(c4)OCO5)ccc3n2)CC1	HT1080 IDH1KD tx inconclusive, HT1080NT lethal inconclusive, TDP1 cell CPT 12µM, TDP1 cell noCPT 15µM, KB-3-1 cytotox inconclusive, KB-V1 MDR tox inconclusive
Cc1c(Cl)cc(-n2cnnn2)cc1[N+](=O)[O-]	none
O=C(N/N=C/c1ccc([N+](=O)[O-])o1)C1CCCC1	HT1080 IDH1KD tx inconclusive, TDP1 cell CPT inconclusive, TDP1 cell noCPT inconclusive, KB-3-1 cytotox inconclusive
Cc1ccc(NC(NC(=O)c2cccs2)C(Cl)(Cl)Cl)cc1C (configuration not stated)	HT1080 IDH1KD tx inconclusive, TDP1 cell CPT inconclusive, TDP1 cell noCPT 18µM, KB-V1 MDR tox inconclusive
COC(=O)Cn1c(=NC(=O)CSC(C)=O)sc2ccccc21	HT1080NT lethal inconclusive, TDP1 cell CPT inconclusive, TDP1 cell noCPT inconclusive
CC(C)c1ccc(NS(=O)(=O)c2ccc(Cl)nc2)cc1	none
Cc1ccc(S(=O)(=O)N2CCOCC2)cc1C(=O)OCC(=O)N1CCc2ccccc2C1	HT1080NT lethal inconclusive, TDP1 cell CPT inconclusive, TDP1 cell noCPT 23µM, KB-V1 MDR tox 12µM
CCOc1ccc(CCNC(=O)COC(=O)C2CC2)cc1OCC	none
O=C(O)C(Nc1nc(C(F)(F)F)nc2ccccc12)c1ccccc1 (configuration not stated)	none
Cc1ccc(C)c(OCCC(=O)NCCc2ccc(Cl)cc2)c1	TDP1 cell noCPT inconclusive, KB-3-1 cytotox inconclusive
CN(C)c1ccc(NC(=O)C2CCCN(S(=O)(=O)c3ccccc3)C2)cc1 (configuration not stated)	TDP1 cell CPT 15µM, TDP1 cell noCPT 23µM, KB-3-1 cytotox inconclusive, KB-V1 MDR tox inconclusive
COc1cc(OC)c(N2CC(C(=O)NCCC3=CCCCC3)CC2=O)cc1Cl (configuration not stated)	TDP1 cell CPT inconclusive, TDP1 cell noCPT inconclusive
FC(F)(F)Oc1ccccc1C(c1nnnn1C1CCCC1)N1CCN(C/C=C/c2ccccc2)CC1 (configuration not stated)	HT1080 IDH1KD tx inconclusive, HT1080NT lethal inconclusive, TDP1 cell CPT inconclusive, TDP1 cell noCPT 16µM, KB-V1 MDR tox inconclusive
Cc1ccc(Cn2c(C)c(C(=O)NCC(C)C)sc2=O)cc1	TDP1 cell CPT inconclusive, TDP1 cell noCPT inconclusive, KB-V1 MDR tox 13µM
CCN(CC)c1cc(C)c(C#N)c2nc3ccccc3n12	TDP1 cell noCPT inconclusive, KB-V1 MDR tox inconclusive
O=C(O)CSc1nc2ccccc2c(=O)[nH]1	none
O=C1CN(/N=C/c2ccc([N+](=O)[O-])o2)C(=O)N1	HT1080 IDH1KD tx inconclusive, HT1080NT lethal inconclusive, TDP1 cell CPT 21µM, TDP1 cell noCPT 16µM, KB-3-1 cytotox inconclusive, KB-V1 MDR tox inconclusive
O=C(O)c1cc([N+](=O)[O-])c(Sc2nc3ccccc3[nH]2)c([N+](=O)[O-])c1	KB-V1 MDR tox inconclusive
Cc1ccccc1Cn1c(SCc2ccc(C(=O)NC(C)c3ccccc3)cc2)nc2ccncc21 (configuration not stated)	TDP1 cell CPT 9.2µM, TDP1 cell noCPT 16µM (no result: HT1080 IDH1KD tx, HT1080NT lethal)
CCOc1ccc2[nH]c(=O)c(C(c3nnnn3Cc3ccco3)N3CCCC(C)C3)cc2c1 (configuration not stated)	TDP1 cell CPT inconclusive
CCCc1nc2c(C)cc(Br)cn2c1Cc1ccsc1	TDP1 cell CPT inconclusive, TDP1 cell noCPT 23µM
COCc1nnc(NC(=O)c2ccc(S(=O)(=O)N3CCCCCC3)cc2)o1	HT1080 IDH1KD tx inconclusive, TDP1 cell noCPT inconclusive, KB-3-1 cytotox inconclusive
Fc1ccccc1Nc1ncnc2c1nc1n2CCCCC1	TDP1 cell CPT inconclusive, TDP1 cell noCPT inconclusive, KB-V1 MDR tox inconclusive (no result: HT1080 IDH1KD tx, HT1080NT lethal)
CCCOc1ccc(C(=O)CCNc2ccc(C)c(Cl)c2)cc1	none
COc1ccc(C(=O)N2CCN(c3ccc(C)c(C)c3)CC2)cc1OC	TDP1 cell CPT inconclusive, TDP1 cell noCPT 16µM, KB-V1 MDR tox inconclusive
